Assay outcomes deposited in PubChem by several laboratories.
TRPM1 prom inh: reduces MITF-dependent TRPM1 promoter luciferase signal; 330,000 tested, 0.83% active; SK-MEL-5 TRPM1 promoter luciferase, 24 h; inhibition, % at 12.5 µM; AID 488899;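 active = mean inhibition across replicates of 60% or more, whatever share of single replicates reaches that level; inconclusive = some that reach 60%, reason not given; inactive = mean inhibition across replicates below 60%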
HIF-2a inh: inhibitors of HIF-2a; 786-0 RCC cells HIF-2a reporter, luciferase luminescence, overnight; inhibition, % at 18.8 µM; 360,000 tested, 0.72% active; AID 624352;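 active = inhibition of the luminescence signal of 40% or more relative to plate controls, in a single-dose primary screen at 18.75 µM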
EBV LMP1 NFkB: Epstein-Barr LMP1 NF-kappaB reporter inhibition; LMP1-induced NF-kappaB luciferase reporter cells, luminescence; inhibition, % at 12.5 µM; 350,000 tested, 0.69% active; in the data active = inhibition above about 41%; inconclusive = no clear call, values can overlap the other calls
TWEAK-Fn14 inh: blocks TWEAK-Fn14 interaction in a reporter cell assay; inhibition, % at 10 µM; 360,000 tested, 2% active; AID 1159606; TWEAK-stimulated Fn14 reporter cells, luciferase luminescence, 8 h; in the data active = inhibition above about 50%
Shn3 inh set2: reduces Shn3 3'UTR luciferase signal in osteoblasts. AID 588674. inhibition, % at 12.5 µM. 360,000 tested, 0.52% active. Clone20 osteoblast Shn3 3'UTR firefly luciferase, 24 h;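 active = mean inhibition of at least 75% with every replicate also reaching 75%; inconclusive = mean inhibition at least 75% but some replicate below; inactive = mean inhibition below 75%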
TROY NFkB inh: blocks TROY-dependent signaling in reporter cells; Q293 LMP1-TROYcd NF-kB luciferase reporter, 4 h; inhibition, % at 10 µM; 360,000 tested, 0.98% active;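 active = compounds whose plate-normalised and pattern-corrected inhibition of the luciferase reporter signal at the single screening dose is 50% or more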
Mdm2 MdmX conf: Mdm2/MdmX (human) interaction inhibition, confirmed | shares compounds with HIF-2a inh | SaOS-2 split-luciferase Mdm2/MdmX complementation, luminescence | inhibition, % at 8 µM | 740 tested, 99% active | AID 504601;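 active = mean inhibition of the luminescence signal across two replicates at or above 26 percent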
Target sequence (O15151 whole entry, looked up): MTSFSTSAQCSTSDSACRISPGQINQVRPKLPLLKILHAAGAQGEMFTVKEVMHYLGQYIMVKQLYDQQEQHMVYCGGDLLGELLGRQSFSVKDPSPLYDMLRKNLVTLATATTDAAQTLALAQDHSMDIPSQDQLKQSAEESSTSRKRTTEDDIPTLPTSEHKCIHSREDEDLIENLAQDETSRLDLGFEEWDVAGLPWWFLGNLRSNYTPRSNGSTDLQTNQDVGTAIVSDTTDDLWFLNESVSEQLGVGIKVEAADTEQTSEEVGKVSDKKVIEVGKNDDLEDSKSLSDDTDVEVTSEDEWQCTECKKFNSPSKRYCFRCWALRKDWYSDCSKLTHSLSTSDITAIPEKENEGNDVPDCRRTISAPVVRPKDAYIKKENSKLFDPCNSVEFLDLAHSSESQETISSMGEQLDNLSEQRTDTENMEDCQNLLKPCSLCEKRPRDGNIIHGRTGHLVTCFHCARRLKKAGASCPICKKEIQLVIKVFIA
Target sequence (Q00987 whole entry, looked up): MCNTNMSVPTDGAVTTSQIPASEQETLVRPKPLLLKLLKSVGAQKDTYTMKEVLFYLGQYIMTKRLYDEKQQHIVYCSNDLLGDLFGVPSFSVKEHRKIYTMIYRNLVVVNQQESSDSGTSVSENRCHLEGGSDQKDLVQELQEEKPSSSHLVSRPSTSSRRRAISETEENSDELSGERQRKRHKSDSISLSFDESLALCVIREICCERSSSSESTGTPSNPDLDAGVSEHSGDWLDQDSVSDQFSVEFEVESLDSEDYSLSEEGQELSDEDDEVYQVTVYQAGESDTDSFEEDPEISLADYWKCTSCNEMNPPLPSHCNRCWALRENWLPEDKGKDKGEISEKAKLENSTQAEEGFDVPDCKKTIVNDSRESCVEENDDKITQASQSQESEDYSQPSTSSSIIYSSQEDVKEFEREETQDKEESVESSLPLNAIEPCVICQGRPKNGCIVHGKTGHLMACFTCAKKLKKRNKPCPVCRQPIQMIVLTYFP
HIF-2a inh conf: HIF-2a inhibition, single concentration confirmation; shares compounds with HIF-2a inh; 1,800 tested, 56% active; inhibition, % at 18.8 µM; AID 651580; 786-0 RCC cells, HIF-2a luciferase reporter luminescence, overnight;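 active = mean inhibition across four replicates of at least 40 percent at the single tested concentration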
HIF-1a cs: inhibits HIF-1a reporter, a counter-screen for HIF-2a inhibitors; inhibition, % at 18.8 µM; shares compounds with HIF-2a inh; 1,800 tested, 72% active; MiaPaCa-2 HIF-1a luciferase reporter, desferoxamine, overnight;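 active = mean inhibition of the reporter signal across four replicates at the single tested dose of 50% or more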
Hits are given with their value; n = inactive; u = inconclusive; x = not tested or not shown. An excerpt weighted towards active compounds, which were near 3.4% of everything screened.

SMILES	TRPM1 prom inh	HIF-2a inh	EBV LMP1 NFkB	TWEAK-Fn14 inh	Shn3 inh set2	TROY NFkB inh	HIF-2a inh conf	HIF-1a cs	others
O=C(NC(=S)N1CCCCC1c1cccnc1)c1ccc(Br)cc1 (stereo not drawn)	n	n	n	n	n	n	x	x
O=C(O)c1cccc(N/N=C/c2cccs2)c1	77	82	57	n	n	n	86	n
NC1=NC(=Nc2cccc(S(N)(=O)=O)c2)c2ccccc21	n	n	n	n	x	n	x	x
CCOC(=O)C1=CCC2C(=O)N(C)C(=O)C12 (stereo not drawn)	x	n	x	n	n	n	x	x
O=C(CN1CCN(c2ccccc2F)CC1)NC(=O)NC1CCCCC1	n	n	n	n	n	n	x	x
CC(C)c1ccc(/C=C(\c2nc3ccccc3[nH]2)S(=O)(=O)c2ccccc2)cc1	87.5	90.1	n	93.8	91.7	n	97.8	104.2	Mdm2 MdmX conf=103.0
O=C1/C(=C\c2cc(Br)cc(Br)c2O)SC(=S)N1Cc1ccccc1	n	n	n	n	n	n	x	x
CCOC(=O)[C@@H]1[C@H]2COc3ccccc3[C@@H]2N2C(=O)N(c3ccccc3)C(=O)[C@]12C	n	n	n	n	n	n	x	x
CCCNC(=O)c1nnsc1S(=O)c1ccc(Cl)cc1 (stereo not drawn)	67	44	n	72	96	59	n	99
Cc1ccc(CC(=O)Nc2cccc(C(=O)Nc3c(C)n(C)n(-c4ccccc4)c3=O)c2)cc1C	x	n	n	n	n	n	x	x
N#C/C(=C\C=C\c1ccccc1[N+](=O)[O-])C(=O)NCc1ccccc1	69	81	n	88	n	n	61	102
CCOC(=O)C(=Cc1c[nH]c2ccc(S(=O)(=O)N(C)C)cc12)C(=O)OCC	n	56	n	66	n	n	51	81
Cc1cccc(-c2nnc(SCCC(=O)N3CCOCC3)o2)c1	n	49	n	n	n	n	53	n
Cc1ccc(NC(=O)/C=N/OCC(=O)NCc2ccccc2Cl)cc1	n	n	48	n	n	n	x	x
COCC(=O)N1CCC(Oc2ccc(C(=O)NC3Cc4ccccc4C3)cc2)CC1	n	44.4	n	n	n	n	42.9	n
CCC1CCCCN1CCCNC(=O)c1c(O)nc2ccccn2c1=O (stereo not drawn)	n	n	n	n	n	n	x	x
Cc1ccc(C(C)C)c(OCC(=O)Nc2ccc3c(c2)nc(CCN2CCCCC2)n3C)c1	95	n	n	n	n	n	x	x	Mdm2 MdmX conf=101
O=C1Nc2ccccc2O/C1=C\c1ccccc1Br	n	n	n	n	n	n	x	x
CC(=O)OC1CCC2(C)C(CCC3C4CC=C(C(C)=O)C4(C)OC(=O)CC32)C1 (stereo not drawn)	x	65.6	79.3	102.1	u	n	62.2	105.0
O=C1CN(C(=O)Cn2ncc(Cl)c(Cl)c2=O)c2ccccc2N1	93	96	n	94	n	70	n	106
CC(C)c1nnc(NC(=O)CCc2ccccc2)s1	n	n	n	n	n	n	x	x
Cc1ccc(-c2[nH]c3ccccc3c2SCCNC(=O)c2ccc(S(=O)(=O)N3CCOCC3)cc2)cc1	x	36	n	n	n	n	n	n
O=C(Nc1cccc(C(F)(F)F)c1)Nc1ccc(N2CCCC2)c(S(=O)(=O)Nc2ccccc2Cl)c1	72	n	n	80	92	n	x	x	Mdm2 MdmX conf=102
O=C(CNC(=O)c1ccccc1F)NCc1cccnc1	n	n	n	n	n	n	x	x
COc1ccc(S(=O)(=O)N2CCN(CC(=O)Nc3ccc(F)c(F)c3)CC2)cc1	n	n	n	n	n	n	x	x
SMILES	TRPM1 prom inh	HIF-2a inh	EBV LMP1 NFkB	TWEAK-Fn14 inh	Shn3 inh set2	TROY NFkB inh	HIF-2a inh conf	HIF-1a cs	others
Cc1cc(C)n(-c2nc(NCCCN(C)C)c3c4c(sc3n2)CCCC4)n1	x	n	x	n	n	n	x	x
O=C(C(=O)N1CCN(c2ccccc2)CC1)c1ccncc1	x	n	x	x	x	x	x	x
NC(Cc1ccc(Cl)cc1)c1csc(NC(=O)NCC2CCCCC2)n1 (stereo not drawn)	x	61	x	n	84	n	n	101
O=C(NCc1cccnc1)/C(=C/c1ccc(-c2cccc(Cl)c2)o1)S(=O)(=O)c1ccccc1	n	43	n	58	n	n	n	n	Mdm2 MdmX conf=103
Cc1ccc(S(=O)(=O)N2CCOCC2)cc1NC(=O)CN1CCN(c2ccc(O)cc2)CC1	n	46	n	78	n	n	44	98
OC(CN1CCOCC1)(c1ccccc1)c1ccccn1 (stereo not drawn)	n	n	x	n	n	n	x	x
O=c1oc(-c2ccccc2)c(-c2ccccc2)c2ccccc12	n	n	n	n	n	n	x	x
COc1cc(OCc2ccccc2)c(C(=O)/C=C/c2ccc3c(c2)OCO3)c(OC)c1OC	n	52	n	n	n	n	40	53
Nc1nc2ccc(S(=O)(=O)c3ccc4nc(N)sc4c3)cc2s1	n	47.7	n	n	n	n	40.6	n
CN(CC1CCCO1)S(=O)(=O)c1ccc(C(=O)Nc2ccc3c(c2)OCO3)cc1 (stereo not drawn)	n	n	n	n	n	n	x	x
COCCCNC(=O)COc1ccc(-c2nccc(-c3ccccn3)n2)cc1	n	40.2	n	n	n	n	n	n
Cc1ccc2ccc(C(Nc3ccccn3)c3ccccc3)c(O)c2n1 (stereo not drawn)	x	n	n	n	n	n	x	x
CC(C)(C)c1ccc(CC(=O)N2CCC2(C)C(=O)NS(=O)(=O)c2ccc3c(c2)CCO3)cc1 (stereo not drawn)	x	n	x	n	n	n	x	x
CCCC[C@@H](CN[C@H](C)CNC)NCC1CCC(C(C)(C)C)CC1 (stereo partly drawn)	x	x	x	x	x	x	x	x	Mdm2 MdmX conf=103
O=C(NCc1ccccc1)c1cc(C2COCCN2C(=O)OCCF)on1 (stereo not drawn)	x	n	x	n	n	n	x	x
COc1cccc(F)c1C(C[N+](=O)[O-])c1c(N)n(C)c(=O)n(C)c1=O (stereo not drawn)	67	88	n	58	n	n	79	106
CC1CCN(C(=O)CSc2nc3c(c(=O)n2C)SC(C)C3)CC1 (stereo not drawn)	n	n	n	n	n	n	x	x
CCCc1cc(C(=O)Nc2ccc(C(=O)c3ccc(C)cc3)cc2)n(C)n1	n	n	n	n	n	n	x	x
COc1ccc(C(=O)NC(=S)NNC(=O)CNC(=O)C2CCCCC2)cc1	n	n	n	n	n	n	x	x
Cc1cccc(NS(=O)(=O)c2ccc(-c3cnc(C4CC4)o3)cc2)c1C	n	42	n	n	n	58	n	67
